# Source: article PMC7862700, “An all-to-all approach to the identification of sequence-specific readers for epigenetic DNA modifications on cytosine”
# Tests used:
# Assay in all cases: DAPPL (digital affinity profiling via proximity ligation, sequencing); 10 mM Tris-HCl pH 7.5, 50 mM NaCl, 1 mM DTT, 4% glycerol, room temperature, 30 min; GST-TFs on glutathione beads, 16-mer random dsDNA library, 0.1% formaldehyde crosslink after washing; high values mean tight binding
# FEV = biological target: T1, FEV (Homo sapiens, UniProt Q99581 1-238); details: protein: recombinant; tags: N-terminal GST; dsDNA, one strand shown
# T1 sequence: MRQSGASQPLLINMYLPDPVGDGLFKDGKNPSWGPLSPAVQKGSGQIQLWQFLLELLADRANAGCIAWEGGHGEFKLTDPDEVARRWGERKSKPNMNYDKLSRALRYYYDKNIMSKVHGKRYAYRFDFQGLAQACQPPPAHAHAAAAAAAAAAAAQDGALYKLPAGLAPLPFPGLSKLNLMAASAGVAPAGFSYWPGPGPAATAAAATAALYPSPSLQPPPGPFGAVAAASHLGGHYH
# How it was run: (§1)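 Pools of DNA-barcoded human transcription factors, expressed in yeast as GST fusions on glutathione beads and combined with a tag-only sample, were incubated with 200 nmole of a 16-mer random double-stranded DNA library. Incubation took 30 min at room temperature in Tris/NaCl/DTT/glycerol buffer and was followed by washing, 0.1% formaldehyde crosslinking, proximity ligation (BsaI/T4 ligase, 1 h, 37 °C), PCR amplification and sequencing on an Illumina NextSeq500. Binding signal is the ratio of a hexamer's read frequency for a factor to its frequency for the tag-only sample.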
# ETV5 = ETV5 (Homo sapiens, UniProt P41161 1-510); details: protein: recombinant; tags: N-terminal GST; dsDNA, one strand shown
# How it was run: as §1
# HSF1 = HSF1 (Homo sapiens, UniProt Q00613 1-529); details: protein: recombinant; tags: N-terminal GST; chain copies: 3; dsDNA, one strand shown
# How it was run: as §1
# SPIC = biological target: T2, SPIC (Homo sapiens, UniProt Q8N5J4 1-248); details: protein: recombinant; tags: N-terminal GST; dsDNA, one strand shown
# T2 sequence: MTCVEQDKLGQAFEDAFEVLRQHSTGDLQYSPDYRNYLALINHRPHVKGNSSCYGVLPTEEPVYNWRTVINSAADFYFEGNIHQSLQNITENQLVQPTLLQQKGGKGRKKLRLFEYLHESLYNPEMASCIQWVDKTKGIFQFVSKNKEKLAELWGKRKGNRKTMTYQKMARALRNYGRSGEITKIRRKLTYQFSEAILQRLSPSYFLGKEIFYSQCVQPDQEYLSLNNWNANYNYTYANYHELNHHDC
# How it was run: as §1
# ELF4 = ELF4 (Homo sapiens, UniProt Q99607 1-663); details: protein: recombinant; tags: N-terminal GST; dsDNA, one strand shown
# How it was run: as §1
# ELK4 = biological target: T3, ELK4 (Homo sapiens, UniProt P28324-2 1-405); details: protein: recombinant; tags: N-terminal GST; dsDNA, one strand shown
# T3 sequence: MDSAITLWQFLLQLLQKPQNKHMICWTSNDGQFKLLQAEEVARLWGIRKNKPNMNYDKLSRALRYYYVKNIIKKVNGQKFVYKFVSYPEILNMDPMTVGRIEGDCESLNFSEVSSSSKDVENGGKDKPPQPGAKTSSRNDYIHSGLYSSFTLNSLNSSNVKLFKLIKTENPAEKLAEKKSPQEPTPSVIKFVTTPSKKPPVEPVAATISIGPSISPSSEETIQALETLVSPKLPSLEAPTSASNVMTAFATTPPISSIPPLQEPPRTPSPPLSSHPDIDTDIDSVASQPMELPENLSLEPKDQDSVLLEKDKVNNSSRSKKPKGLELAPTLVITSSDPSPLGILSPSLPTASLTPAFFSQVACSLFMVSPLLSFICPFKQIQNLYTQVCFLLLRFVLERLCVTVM
# How it was run: as §1
# ETV2 = biological target: T4, ETV2 (Homo sapiens, UniProt O00321 1-342); details: protein: recombinant; tags: N-terminal GST; dsDNA, one strand shown
# T4 sequence: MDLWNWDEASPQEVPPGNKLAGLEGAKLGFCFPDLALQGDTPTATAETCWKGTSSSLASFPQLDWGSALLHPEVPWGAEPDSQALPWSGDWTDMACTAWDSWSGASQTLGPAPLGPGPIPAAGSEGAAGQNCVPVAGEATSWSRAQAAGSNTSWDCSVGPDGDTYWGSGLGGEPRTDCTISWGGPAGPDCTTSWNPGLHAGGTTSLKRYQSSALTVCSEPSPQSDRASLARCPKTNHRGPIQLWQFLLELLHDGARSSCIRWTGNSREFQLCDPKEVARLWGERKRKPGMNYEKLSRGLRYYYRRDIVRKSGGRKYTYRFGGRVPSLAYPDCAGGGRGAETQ
# How it was run: as §1
# ELF3 = biological target: T5, ELF3 (Homo sapiens, UniProt P78545 1-371); details: protein: recombinant; tags: N-terminal GST; dsDNA, one strand shown
# T5 sequence: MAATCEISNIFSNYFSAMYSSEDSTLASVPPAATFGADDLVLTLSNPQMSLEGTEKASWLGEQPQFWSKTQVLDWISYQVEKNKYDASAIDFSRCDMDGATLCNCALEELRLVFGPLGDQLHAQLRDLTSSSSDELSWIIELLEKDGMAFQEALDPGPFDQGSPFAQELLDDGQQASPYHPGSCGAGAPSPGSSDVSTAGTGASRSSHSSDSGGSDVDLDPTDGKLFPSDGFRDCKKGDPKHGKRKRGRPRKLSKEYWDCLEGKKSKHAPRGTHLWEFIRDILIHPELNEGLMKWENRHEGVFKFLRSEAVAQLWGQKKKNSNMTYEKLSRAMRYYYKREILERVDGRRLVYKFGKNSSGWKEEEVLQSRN
# How it was run: as §1
# CRX = CRX (Homo sapiens, UniProt O43186 1-299); details: protein: recombinant; tags: N-terminal GST; dsDNA, one strand shown
# How it was run: as §1
# ETV1 = ETV1 (Homo sapiens, UniProt P50549 1-477); details: protein: recombinant; tags: N-terminal GST; dsDNA, one strand shown
# How it was run: as §1
# ERF = biological target: T6, ERF (Homo sapiens, UniProt P50548 1-548); details: protein: recombinant; tags: N-terminal GST; dsDNA, one strand shown
# T6 sequence: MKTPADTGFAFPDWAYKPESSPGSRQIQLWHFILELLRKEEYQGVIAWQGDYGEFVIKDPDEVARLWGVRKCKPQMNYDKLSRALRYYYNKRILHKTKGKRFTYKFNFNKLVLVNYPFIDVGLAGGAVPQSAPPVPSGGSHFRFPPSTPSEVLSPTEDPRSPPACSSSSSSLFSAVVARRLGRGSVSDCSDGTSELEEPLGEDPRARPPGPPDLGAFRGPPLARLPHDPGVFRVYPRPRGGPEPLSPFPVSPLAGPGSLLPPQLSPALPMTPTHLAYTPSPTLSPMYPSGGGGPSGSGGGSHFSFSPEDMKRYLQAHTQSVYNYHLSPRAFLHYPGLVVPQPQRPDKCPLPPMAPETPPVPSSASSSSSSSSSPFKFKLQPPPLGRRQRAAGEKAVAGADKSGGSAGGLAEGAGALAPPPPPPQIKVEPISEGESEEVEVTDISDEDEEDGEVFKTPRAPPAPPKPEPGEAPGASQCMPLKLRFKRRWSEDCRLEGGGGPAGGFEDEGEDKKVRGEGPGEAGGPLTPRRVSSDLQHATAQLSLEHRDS
# How it was run: as §1
# ETV3L = biological target: T7, ETV3L (Homo sapiens, UniProt Q6ZN32 1-361); details: protein: recombinant; tags: N-terminal GST; dsDNA, one strand shown
# T7 sequence: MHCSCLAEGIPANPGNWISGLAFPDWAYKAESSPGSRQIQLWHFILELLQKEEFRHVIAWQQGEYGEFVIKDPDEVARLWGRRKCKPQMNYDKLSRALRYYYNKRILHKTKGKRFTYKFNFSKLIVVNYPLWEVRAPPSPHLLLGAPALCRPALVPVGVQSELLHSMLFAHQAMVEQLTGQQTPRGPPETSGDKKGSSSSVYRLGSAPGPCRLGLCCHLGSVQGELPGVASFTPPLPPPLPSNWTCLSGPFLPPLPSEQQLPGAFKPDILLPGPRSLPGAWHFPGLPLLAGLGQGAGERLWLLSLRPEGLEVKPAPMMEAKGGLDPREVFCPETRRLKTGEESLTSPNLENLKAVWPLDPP
# How it was run: as §1
# ETS2 = biological target: T8, ETS2 (Homo sapiens, UniProt P15036 1-469); details: protein: recombinant; tags: N-terminal GST; dsDNA, one strand shown
# T8 sequence: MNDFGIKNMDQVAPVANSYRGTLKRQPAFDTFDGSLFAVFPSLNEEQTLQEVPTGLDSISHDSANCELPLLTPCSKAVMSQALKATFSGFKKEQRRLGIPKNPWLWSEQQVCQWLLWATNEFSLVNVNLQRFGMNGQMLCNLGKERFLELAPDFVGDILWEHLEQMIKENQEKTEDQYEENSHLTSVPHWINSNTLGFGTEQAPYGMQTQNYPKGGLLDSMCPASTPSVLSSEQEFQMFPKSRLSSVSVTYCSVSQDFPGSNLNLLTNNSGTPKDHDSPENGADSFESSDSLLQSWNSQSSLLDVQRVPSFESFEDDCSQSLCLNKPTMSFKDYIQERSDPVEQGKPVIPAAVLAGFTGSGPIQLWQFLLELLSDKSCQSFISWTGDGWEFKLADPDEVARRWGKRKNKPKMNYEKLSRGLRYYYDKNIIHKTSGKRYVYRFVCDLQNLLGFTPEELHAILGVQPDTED
# How it was run: as §1
# SPDEF = biological target: T9, SPDEF (Homo sapiens, UniProt O95238 1-335); details: protein: recombinant; tags: N-terminal GST; dsDNA, one strand shown
# T9 sequence: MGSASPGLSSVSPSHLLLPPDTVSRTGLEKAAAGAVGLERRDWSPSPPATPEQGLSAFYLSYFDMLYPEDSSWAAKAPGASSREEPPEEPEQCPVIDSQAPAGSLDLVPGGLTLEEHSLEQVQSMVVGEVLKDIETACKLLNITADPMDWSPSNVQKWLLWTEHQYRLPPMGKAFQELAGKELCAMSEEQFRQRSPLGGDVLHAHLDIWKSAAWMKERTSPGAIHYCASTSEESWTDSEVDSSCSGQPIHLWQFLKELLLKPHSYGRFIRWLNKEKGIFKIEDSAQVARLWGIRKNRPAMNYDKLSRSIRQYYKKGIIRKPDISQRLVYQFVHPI
# How it was run: as §1
# ETV7 = biological target: T10, ETV7 (Homo sapiens, UniProt Q9Y603 1-341); details: protein: recombinant; tags: N-terminal GST; dsDNA, one strand shown
# T10 sequence: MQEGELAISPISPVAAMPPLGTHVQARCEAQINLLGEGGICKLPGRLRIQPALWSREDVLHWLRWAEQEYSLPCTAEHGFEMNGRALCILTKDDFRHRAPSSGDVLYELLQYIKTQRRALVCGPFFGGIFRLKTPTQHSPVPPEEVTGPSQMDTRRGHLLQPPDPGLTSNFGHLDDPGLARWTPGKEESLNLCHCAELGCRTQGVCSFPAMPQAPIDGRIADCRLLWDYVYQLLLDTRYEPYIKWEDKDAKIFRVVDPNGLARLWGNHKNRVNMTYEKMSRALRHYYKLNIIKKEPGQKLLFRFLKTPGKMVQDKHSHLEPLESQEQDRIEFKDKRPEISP
# How it was run: as §1
# ELF5 = biological target: T11, ELF5 (Homo sapiens, UniProt Q9UKW6-2 1-255); details: protein: recombinant; tags: N-terminal GST; dsDNA, one strand shown
# T11 sequence: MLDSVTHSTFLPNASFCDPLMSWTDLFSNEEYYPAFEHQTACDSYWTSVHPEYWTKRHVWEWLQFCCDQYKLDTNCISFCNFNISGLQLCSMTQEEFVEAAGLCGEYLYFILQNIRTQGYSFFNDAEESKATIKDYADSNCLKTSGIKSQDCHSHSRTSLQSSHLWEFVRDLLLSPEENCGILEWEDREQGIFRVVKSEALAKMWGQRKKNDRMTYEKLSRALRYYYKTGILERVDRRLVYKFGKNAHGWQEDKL
# How it was run: as §1
# ETV3 = biological target: T12, ETV3 (Homo sapiens, UniProt P41162-2 1-143); details: protein: recombinant; tags: N-terminal GST; dsDNA, one strand shown
# T12 sequence: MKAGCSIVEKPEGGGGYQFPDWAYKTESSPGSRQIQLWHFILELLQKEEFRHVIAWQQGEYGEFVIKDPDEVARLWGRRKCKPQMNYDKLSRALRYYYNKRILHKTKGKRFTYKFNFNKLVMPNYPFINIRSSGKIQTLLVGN
# How it was run: as §1
# ETV6 = ETV6 (Homo sapiens, UniProt P41212 1-452); details: protein: recombinant; tags: N-terminal GST; dsDNA, one strand shown
# How it was run: as §1
# Sequence of ETV1 (P50549 whole entry): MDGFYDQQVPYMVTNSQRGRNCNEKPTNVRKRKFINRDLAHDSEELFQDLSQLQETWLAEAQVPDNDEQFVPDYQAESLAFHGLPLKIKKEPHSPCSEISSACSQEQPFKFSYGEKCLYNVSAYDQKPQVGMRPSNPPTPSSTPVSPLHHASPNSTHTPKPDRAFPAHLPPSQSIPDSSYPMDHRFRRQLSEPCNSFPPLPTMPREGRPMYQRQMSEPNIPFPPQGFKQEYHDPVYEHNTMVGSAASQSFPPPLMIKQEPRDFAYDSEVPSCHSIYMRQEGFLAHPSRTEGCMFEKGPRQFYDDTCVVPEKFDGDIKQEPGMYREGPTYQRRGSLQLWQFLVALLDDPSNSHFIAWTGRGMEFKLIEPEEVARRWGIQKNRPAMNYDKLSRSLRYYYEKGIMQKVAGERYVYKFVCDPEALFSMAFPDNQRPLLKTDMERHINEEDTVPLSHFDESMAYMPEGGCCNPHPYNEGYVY
# Sequence of ETV5 (P41161 whole entry): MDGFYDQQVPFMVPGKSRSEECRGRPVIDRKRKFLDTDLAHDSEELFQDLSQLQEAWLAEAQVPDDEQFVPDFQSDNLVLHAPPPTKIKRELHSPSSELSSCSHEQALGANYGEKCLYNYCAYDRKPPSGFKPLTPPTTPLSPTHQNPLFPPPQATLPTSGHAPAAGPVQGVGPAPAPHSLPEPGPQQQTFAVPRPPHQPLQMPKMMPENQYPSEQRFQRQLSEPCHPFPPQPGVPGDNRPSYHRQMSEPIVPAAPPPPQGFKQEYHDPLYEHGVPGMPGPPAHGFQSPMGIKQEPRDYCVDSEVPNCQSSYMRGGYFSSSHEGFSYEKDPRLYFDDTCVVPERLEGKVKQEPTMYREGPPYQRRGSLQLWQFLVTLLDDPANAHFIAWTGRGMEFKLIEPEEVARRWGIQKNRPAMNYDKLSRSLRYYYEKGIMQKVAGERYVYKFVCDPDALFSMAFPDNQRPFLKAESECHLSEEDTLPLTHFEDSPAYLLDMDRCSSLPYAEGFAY
# Sequence of HSF1 (Q00613 whole entry): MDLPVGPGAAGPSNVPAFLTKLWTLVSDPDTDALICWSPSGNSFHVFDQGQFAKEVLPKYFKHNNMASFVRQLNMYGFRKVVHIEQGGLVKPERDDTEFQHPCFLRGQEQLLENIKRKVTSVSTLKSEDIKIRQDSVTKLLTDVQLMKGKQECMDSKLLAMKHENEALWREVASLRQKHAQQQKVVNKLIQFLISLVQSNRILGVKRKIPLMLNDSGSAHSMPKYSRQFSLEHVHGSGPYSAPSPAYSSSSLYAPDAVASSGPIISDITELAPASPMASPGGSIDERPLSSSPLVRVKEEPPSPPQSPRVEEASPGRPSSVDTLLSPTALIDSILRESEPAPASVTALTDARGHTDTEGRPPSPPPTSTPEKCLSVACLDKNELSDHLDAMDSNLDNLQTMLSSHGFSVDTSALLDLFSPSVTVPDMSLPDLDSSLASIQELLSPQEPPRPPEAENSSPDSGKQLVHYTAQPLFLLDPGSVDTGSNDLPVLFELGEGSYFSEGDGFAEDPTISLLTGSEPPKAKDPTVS
# Sequence of ETV6 (P41212 whole entry): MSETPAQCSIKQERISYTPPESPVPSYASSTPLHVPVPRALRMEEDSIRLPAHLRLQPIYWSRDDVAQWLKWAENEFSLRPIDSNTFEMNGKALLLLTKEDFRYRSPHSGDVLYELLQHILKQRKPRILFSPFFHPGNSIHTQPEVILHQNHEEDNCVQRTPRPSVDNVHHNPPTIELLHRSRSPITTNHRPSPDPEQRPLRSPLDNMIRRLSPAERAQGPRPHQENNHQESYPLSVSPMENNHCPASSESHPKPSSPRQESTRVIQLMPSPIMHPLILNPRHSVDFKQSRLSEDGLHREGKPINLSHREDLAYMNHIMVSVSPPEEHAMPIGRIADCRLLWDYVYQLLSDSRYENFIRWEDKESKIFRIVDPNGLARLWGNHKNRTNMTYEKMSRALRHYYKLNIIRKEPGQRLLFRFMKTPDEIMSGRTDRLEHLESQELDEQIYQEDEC
# Sequence of ELF4 (Q99607 whole entry): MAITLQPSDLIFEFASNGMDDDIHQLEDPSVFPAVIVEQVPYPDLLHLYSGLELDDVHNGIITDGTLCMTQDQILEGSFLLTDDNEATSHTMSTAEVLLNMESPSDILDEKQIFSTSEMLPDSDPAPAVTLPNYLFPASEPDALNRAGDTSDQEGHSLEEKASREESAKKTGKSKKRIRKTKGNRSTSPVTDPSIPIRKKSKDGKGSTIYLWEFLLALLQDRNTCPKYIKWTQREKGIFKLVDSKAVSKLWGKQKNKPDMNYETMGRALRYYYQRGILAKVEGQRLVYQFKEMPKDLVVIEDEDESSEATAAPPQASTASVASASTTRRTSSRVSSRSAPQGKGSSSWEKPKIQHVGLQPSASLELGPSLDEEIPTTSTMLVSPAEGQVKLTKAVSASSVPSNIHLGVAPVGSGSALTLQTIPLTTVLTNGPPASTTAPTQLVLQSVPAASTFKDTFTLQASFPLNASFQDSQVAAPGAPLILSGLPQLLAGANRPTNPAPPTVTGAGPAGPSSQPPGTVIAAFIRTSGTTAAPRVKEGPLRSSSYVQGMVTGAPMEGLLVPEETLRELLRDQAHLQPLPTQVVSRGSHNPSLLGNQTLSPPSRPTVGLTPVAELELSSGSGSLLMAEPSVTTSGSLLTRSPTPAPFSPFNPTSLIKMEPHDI
# Sequence of CRX (O43186 whole entry): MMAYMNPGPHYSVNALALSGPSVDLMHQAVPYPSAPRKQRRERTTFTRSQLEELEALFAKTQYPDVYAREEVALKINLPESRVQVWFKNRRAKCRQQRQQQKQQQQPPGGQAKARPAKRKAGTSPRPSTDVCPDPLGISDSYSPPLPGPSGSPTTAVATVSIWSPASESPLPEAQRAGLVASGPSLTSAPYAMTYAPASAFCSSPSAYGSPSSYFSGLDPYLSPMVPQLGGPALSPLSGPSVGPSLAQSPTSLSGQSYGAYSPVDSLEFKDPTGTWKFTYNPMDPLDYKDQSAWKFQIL
sequence,measurement,setting,value
TTAATC,binding signal,FEV,"1.19 fold enrichment (6-mer frequency, TF over GST control)"
same,binding signal,ETV5,"1.23 fold enrichment (6-mer frequency, TF over GST control)"
same,binding signal,HSF1,"3.29 fold enrichment (6-mer frequency, TF over GST control)"
same,binding signal,SPIC,"1.19 fold enrichment (6-mer frequency, TF over GST control)"
same,binding signal,ELF4,"1.26 fold enrichment (6-mer frequency, TF over GST control)"
same,binding signal,ELK4,"1.43 fold enrichment (6-mer frequency, TF over GST control)"
same,binding signal,ETV2,"1.13 fold enrichment (6-mer frequency, TF over GST control)"
same,binding signal,ELF3,"1.27 fold enrichment (6-mer frequency, TF over GST control)"
same,binding signal,CRX,"6.11 fold enrichment (6-mer frequency, TF over GST control)"
same,binding signal,ETV1,"1.33 fold enrichment (6-mer frequency, TF over GST control)"
same,binding signal,ERF,"1.19 fold enrichment (6-mer frequency, TF over GST control)"
same,binding signal,ETV3L,"1.21 fold enrichment (6-mer frequency, TF over GST control)"
same,binding signal,ETS2,"1.29 fold enrichment (6-mer frequency, TF over GST control)"
same,binding signal,SPDEF,"1.26 fold enrichment (6-mer frequency, TF over GST control)"
same,binding signal,ETV7,"1.1 fold enrichment (6-mer frequency, TF over GST control)"
same,binding signal,ELF5,"1.18 fold enrichment (6-mer frequency, TF over GST control)"
same,binding signal,ETV3,"1.24 fold enrichment (6-mer frequency, TF over GST control)"
same,binding signal,ETV6,"1.21 fold enrichment (6-mer frequency, TF over GST control)"
